Results filed as inconclusive are left out. Active and inactive are the calls of the source. Unless noted, calls come from the whole dose curve; as a rule, active = well fitted curve in the direction sought with a large enough effect; inconclusive = small, poorly fitted or top-dose-only effect, or another doubt; inactive = no such curve, though single readings can be large; an effect the other way counts as inactive or inconclusive.

Assay [1] is described as follows: Primary redox qHTS assay for identification of artifact compounds. (AID 1845223).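 Note: 0% = DMSO and 100% = reference compound.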 In outline: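 Redox-cycling detection via DTT (250 uM final) oxidation coupled to Amplex Red (25 uM)/HRP (250 mU/mL) in HBSS. 15 min preincubation plus 30 min after DTT, room temperature. Ex/Em 525/598 nm; 4-parameter Hill fit against DMSO and 10 uM DA3003.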
Assay [2] in a line: qHTS drug screen for cell cycle checkpoint inhibitors in PARPi-resistant BRCA-mutant ovarian cancer cell lines. (AID 1963452; calls by dose curve; note: potency is the fitted concentration of half-maximal effect). The settings on record: PEO1/OlaR viability, CellTiter-Glo luminescence, 96 h; for Z-AUC: stronger effect = lower value. In outline: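 PEO1, PEO4 and PEO1/OlaR ovarian cancer cells, 600 per well, exposed 96 h at 37C to a dilution series. Viability read by CellTiter-Glo luminescence, normalized to DMSO and empty wells; activity summarized as Z-AUC.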

Assay [3] is described as follows: qHTS profiling for inhibitors of Plasmodium falciparum proliferation (AID 504749).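 Note: 0% = DMSO vehicle and full inhibition = artemisinin control; nearly all actives have a fitted effect of over 60% in size.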 The settings on record: P. falciparum in erythrocytes, SYBR Green DNA, 72 h, at 28.7 µM (top of the series). In outline: (§1)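 Each compound contacts P. falciparum-infected red blood cells for 72 h at 37 C; lysis buffer (Tris, EDTA, saponin, Triton X, SYBR Green I) is added and fluorescence measured next morning; values normalized to controls.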
(In general: qHTS replaces the single test concentration by a dilution series.)

For a further assay, the system named is 3D7. The description is as above. The settings on record: P. falciparum in erythrocytes, SYBR Green DNA, 72 h; series mostly up to 28.7 µM. In outline: as §1
A further assay deals with 7G8. The assay is described as above. The settings on record: P. falciparum in erythrocytes, SYBR Green DNA, 72 h; series mostly up to 28.7 µM. In a few lines:
as §1

The subject of another assay is AA1029. The assay is described as above. The settings on record: P. falciparum in erythrocytes, SYBR Green DNA, 72 h; series mostly up to 28.7 µM. In a few lines: as §1
Another assay relates to AS120. The description is as above. The settings on record: P. falciparum in erythrocytes, SYBR Green DNA, 72 h; series mostly up to 28.7 µM. In a few lines:
as §1

The subject of a further assay is ATS189. The assay is described as above. The settings on record: P. falciparum in erythrocytes, SYBR Green DNA, 72 h; series mostly up to 28.7 µM. In outline: as §1
The target in assay [4] is Cytochrome P450 2C9 (Homo sapiens) (UniProt P11712). The experiment in a line: qHTS for inhibitors of CYP2C9 against the NCATS DSHEA and TCM libraries (AID 1919973). Note: potency is the fitted concentration of half-maximal effect. In a few lines:
(§2)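 Concentration-response screening with isoform-matched pro-luciferin substrates. The CYP reaction was initiated by NADPH regenerating solution and ran 30-45 min in darkness at room temperature.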

Assay [5] deals with Cytochrome P450 2C19 (Homo sapiens) (UniProt P33261). The experiment in a line: qHTS for inhibitors of CYP2C19 against the NCATS DSHEA and TCM libraries (AID 1919974).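 Note: luminescence from luciferin released by CYP2C19 oxidation of a pro-luciferin substrate; potency is the fitted concentration of half-maximal effect.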 In a few lines:
as §2

A short description of assay [6]: KB-3-1 P-gp reporter qHTS against the NCATS DSHEA and TCM libraries (AID 1919975). Note: 0% is about no effect. In outline: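 72 h exposure of KB-3-1 cells (DMEM, 10% FBS) to DSHEA/TCM samples, concentration-response; cell viability measured as CellTiter-Glo luminescence after 30 min at room temperature.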
The target of assay [7] is Cytochrome P450 1A2 (Homo sapiens) (UniProt P05177). The experiment in a line: qHTS for inhibitors of CYPIA2 against the NCATS DSHEA and TCM libraries (AID 1919976). Note: potency is the fitted concentration of half-maximal effect. In outline:
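Enzyme and pro-luciferin substrate, or substrate alone as no-enzyme background, are pre-incubated with test samples for 15 min at room temperature. NADPH regeneration system (1x final) initiates a 30-45 min dark reaction; luciferase detection reagent follows before luminescence reading.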

A short description of assay [8]: qHTS Counterscreen for compound interference against the NCATS DSHEA and TCM libraries (AID 1919978). Note: % of control where 0% means no effect. The settings on record: firefly luciferase detection reagent interference, luminescence. In a few lines:
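Read-out is luminescence after 30 min at RT with luciferin detection reagent. Before that, compounds (19.5 nM to 39.8 uM final) sat 15 min at RT with 1 uM D-luciferin or 100 mM potassium phosphate buffer. PTC124 served as intraplate control.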

The nature of assay [9]: Dual reporter qHTS for agonist of Pregnane X Receptor (hPXR) against the NCATS DSHEA and TCM libraries: Fluorescence readout (AID 1920058). Note: 0% is about no effect. In outline:
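Cells were plated at 2000 per well and allowed to attach for 5 h. Test substances were pinned in and incubated roughly 24 h. CellTiter-Fluor was then added and fluorescence measured after 1 h.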

The target of assay [10] is Nuclear receptor subfamily 1 group I member 2 (Homo sapiens) (UniProt O75469). The experiment in a line: Dual reporter qHTS for antagonist of Pregnane X Receptor (hPXR) against the NCATS DSHEA and TCM libraries: Luminescence Readout (AID 1920060).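 Note: HepG2 cells carrying hPXR luciferase reporter stimulated with rifampicin at 2 µM; 0% is about no effect.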 In a few lines: (§3)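 HepG2 hPXR-Luc, 2000 cells/well, charcoal-stripped FBS medium; 5 h attach; RIF 2 uM final; 24 h 37C/5% CO2; CellTiter-Fluor 1 h, fluor 405/540; ONE-Glo 30 min RT, lum.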
Sequence of Nuclear receptor subfamily 1 group I member 2 (Homo sapiens) (O75469 whole entry, looked up): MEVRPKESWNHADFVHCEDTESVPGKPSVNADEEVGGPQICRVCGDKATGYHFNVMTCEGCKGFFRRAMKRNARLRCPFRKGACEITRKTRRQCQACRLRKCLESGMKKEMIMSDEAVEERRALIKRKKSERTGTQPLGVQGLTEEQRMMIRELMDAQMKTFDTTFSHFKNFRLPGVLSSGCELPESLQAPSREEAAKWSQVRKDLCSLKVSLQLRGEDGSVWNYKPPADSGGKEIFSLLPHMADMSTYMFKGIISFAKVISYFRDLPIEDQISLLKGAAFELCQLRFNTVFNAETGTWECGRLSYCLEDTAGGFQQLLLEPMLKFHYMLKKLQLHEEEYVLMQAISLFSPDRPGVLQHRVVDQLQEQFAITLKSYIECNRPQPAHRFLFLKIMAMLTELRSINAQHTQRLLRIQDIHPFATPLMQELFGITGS

Assay [11] in a line: Dual reporter qHTS for antagonist of Pregnane X Receptor (hPXR) against the NCATS DSHEA and TCM libraries: Fluorescence Readout (AID 1920061). Note: 0% is about no effect. In outline:
as §3

[12] abbreviates: measured here: PEO1 parental Z-AUC.

Sequence of Cytochrome P450 2C19 (Homo sapiens) (P33261 whole entry, looked up): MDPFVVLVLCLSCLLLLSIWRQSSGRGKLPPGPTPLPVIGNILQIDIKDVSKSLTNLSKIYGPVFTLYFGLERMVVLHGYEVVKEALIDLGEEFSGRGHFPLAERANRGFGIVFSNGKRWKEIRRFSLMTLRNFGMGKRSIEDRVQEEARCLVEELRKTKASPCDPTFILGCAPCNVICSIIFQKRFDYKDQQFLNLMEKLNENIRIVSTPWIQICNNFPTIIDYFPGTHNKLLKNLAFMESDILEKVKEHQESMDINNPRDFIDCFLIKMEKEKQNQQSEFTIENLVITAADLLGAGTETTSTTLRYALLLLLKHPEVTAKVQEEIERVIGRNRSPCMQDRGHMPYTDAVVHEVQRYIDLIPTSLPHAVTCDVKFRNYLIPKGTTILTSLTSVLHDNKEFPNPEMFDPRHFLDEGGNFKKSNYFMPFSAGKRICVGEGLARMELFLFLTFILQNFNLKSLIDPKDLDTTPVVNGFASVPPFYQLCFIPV
Sequence of Cytochrome P450 2C9 (Homo sapiens) (P11712 whole entry, looked up, canonical isoform): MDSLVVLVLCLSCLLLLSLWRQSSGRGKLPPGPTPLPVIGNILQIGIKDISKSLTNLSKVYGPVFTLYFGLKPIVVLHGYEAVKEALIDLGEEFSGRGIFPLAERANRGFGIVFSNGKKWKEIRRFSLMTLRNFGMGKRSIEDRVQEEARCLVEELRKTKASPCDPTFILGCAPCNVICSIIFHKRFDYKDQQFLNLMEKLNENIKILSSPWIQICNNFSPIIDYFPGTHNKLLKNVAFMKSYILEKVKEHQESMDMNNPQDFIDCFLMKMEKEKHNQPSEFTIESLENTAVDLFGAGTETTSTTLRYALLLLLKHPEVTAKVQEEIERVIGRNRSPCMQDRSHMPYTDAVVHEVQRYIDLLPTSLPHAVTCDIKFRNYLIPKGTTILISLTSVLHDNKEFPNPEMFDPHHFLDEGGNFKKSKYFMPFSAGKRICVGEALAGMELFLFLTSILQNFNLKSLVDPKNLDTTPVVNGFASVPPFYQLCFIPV
Sequence of Cytochrome P450 1A2 (Homo sapiens) (P05177 whole entry, looked up): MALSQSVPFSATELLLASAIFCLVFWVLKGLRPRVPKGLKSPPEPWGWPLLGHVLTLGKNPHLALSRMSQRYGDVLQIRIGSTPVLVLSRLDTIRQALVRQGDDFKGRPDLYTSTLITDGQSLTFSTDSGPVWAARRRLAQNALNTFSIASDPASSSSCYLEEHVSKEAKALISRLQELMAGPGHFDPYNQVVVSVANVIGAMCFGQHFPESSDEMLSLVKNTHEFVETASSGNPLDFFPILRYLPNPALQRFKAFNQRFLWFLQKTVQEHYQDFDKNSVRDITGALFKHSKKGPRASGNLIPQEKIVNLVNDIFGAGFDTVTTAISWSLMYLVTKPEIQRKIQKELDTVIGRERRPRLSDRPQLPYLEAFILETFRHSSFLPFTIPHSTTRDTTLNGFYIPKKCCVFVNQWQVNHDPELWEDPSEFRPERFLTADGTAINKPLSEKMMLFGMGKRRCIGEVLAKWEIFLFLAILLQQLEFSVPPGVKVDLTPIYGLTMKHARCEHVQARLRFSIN

For the molecule `CCn1c(=O)c(-c2ccc(-c3cncs3)cc2Cl)cc2cnc(Nc3ccc(N4CCN(C)CC4)cc3)nc21`, the Potency result in assay [1] is “inactive”. For the same molecule, the Z-AUC in assay [2] was -1.32 (inactive); in assay [2] (setting [12]), -0.743; in assay [2] (measured here: PEO4 Z-AUC), -0.961.

On to `Cc1cccc(-c2[nH]ncc2-c2ccc(F)c(-c3cnn(CCO)c3)c2)n1`, for which, in assay [1], the Potency entry is “inactive”. Also, the Z-AUC is 0.705 (inactive) in assay [2], 0.508 in [2] (setting [12]) and 1.13 in assay [2] (measured here: PEO4 Z-AUC).

As for `Cc1cnc(-c2ccccc2C(C)C)nc1NCc1ccc(-n2ccnn2)cc1`, the Potency entry in assay [1] was “inactive”. For the same molecule, the Z-AUC was 1.08 (inactive) in assay [2], 1.04 in [2] (setting [12]) and 1.31 in [2] (measured here: PEO4 Z-AUC).

Consider `Cn1ncc(Cl)c1-c1cc(C(=O)NC(CN)Cc2ccc(F)c(F)c2)oc1Cl` (stereo not given), for which, in assay [1], the Potency result is “inactive”. In addition, the Z-AUC in assay [2] is 0.713 (inactive); in assay [2] (setting [12]), 0.319; in assay [2] (measured here: PEO4 Z-AUC), 0.353.

On to `Cc1c(F)ccc(C(=O)Nc2cc([N+](=O)[O-])ccc2N2CCN(C)CC2)c1Cl`, for which, in [1], the Potency entry was “inactive”. Besides, the values for the Z-AUC in assay [2], in assay [2] (setting [12]) and in assay [2] (measured here: PEO4 Z-AUC) were 0.532 (inactive), 0.409 and -0.0381, respectively.

With `CCCC1(CCC)CCC2(CCN(CCCN(CC)CC)C2)CC1`, in assay [1], the Potency entry was “inactive”. The Potency in [2] was 3.89 µM (active). For the same molecule, the Z-AUC in [2] (setting [12]) is -2.03; in [2] (measured here: PEO4 Z-AUC), -1.83.

As to `Nc1nccc(-c2c(-c3ccc(F)cc3)ncn2C2CCCCC2)n1`, the Potency result in [1] is “inactive”. Also, the Z-AUC in assay [2] was -0.78 (inactive); in assay [2] (setting [12]), 1.09; in assay [2] (measured here: PEO4 Z-AUC), 0.204.

On to `C[C@@H](c1ccc2nccn2c1)n1nnc2ncc(-c3cnn(C)c3)nc21`, for which, in [1], the Potency entry was “inactive”. Besides, the Z-AUC in [2] is -0.155 (inactive); in [2] (setting [12]) it was -0.0646; in assay [2] (measured here: PEO4 Z-AUC), -0.199.

As for `COc1cc(OC)c2c(=O)[nH]c(-c3cc(C)c(OCCO)c(C)c3)nc2c1`, the Potency result in assay [1] was “inactive”. Further, the Z-AUC in assay [2] was 1.34 (inactive); in assay [2] (setting [12]) it was 1.31; in assay [2] (measured here: PEO4 Z-AUC), 1.15.

With `CCCC(CCC)C(=O)Nc1ccn([C@@H]2O[C@H](CO)[C@@H](O)C2(F)F)c(=O)n1`, the Potency entry in assay [1] was “inactive”. The Z-AUC in assay [2] is -1.13 (inactive); in assay [2] (setting [12]), -1.5; in [2] (measured here: PEO4 Z-AUC), -0.847.

As for `COc1cc(N2CCC(N)CC2)ccc1Nc1ncc(Cl)c(-c2c[nH]c3ccccc23)n1`, the Potency entry in [1] is “inactive”. The results for the Z-AUC in [2], in [2] (setting [12]) and in assay [2] (measured here: PEO4 Z-AUC) were -1.17 (inactive), -1.5 and -2.07, respectively.

On to `COc1ccc(-c2cnc3c(-c4cccc5ncccc45)cnn3c2)cc1`, for which the Potency entry in assay [1] is “inactive”. Further, the Z-AUC in assay [2] was -0.651 (inactive); in assay [2] (setting [12]), -0.725; in assay [2] (measured here: PEO4 Z-AUC) it was -0.465.

As to `O=C(Nc1cccnc1)c1cc(-c2ccnc(F)c2)ccc1OCc1ccccc1`, the Potency result in assay [1] is “inactive”. Besides, the Z-AUC in assay [2] was -0.389 (inactive); in [2] (setting [12]), -0.74; in assay [2] (measured here: PEO4 Z-AUC) it was -0.497.

Turning to `COc1ccc(Cl)c(Nc2ncnc3cc(OCC4CCN(C)CC4)c(OC)cc23)c1`, the Z-AUC is -1.39 (inactive) in assay [2], -0.765 in [2] (setting [12]) and -1.02 in assay [2] (measured here: PEO4 Z-AUC).

`Cc1nc(-c2cn3c(n2)-c2ccc(-c4cnn(C(C)(C)C(N)=O)c4)cc2OCC3)n(C(C)C)n1`: the results for the Z-AUC in assay [2], in assay [2] (setting [12]) and in assay [2] (measured here: PEO4 Z-AUC) were -1.26 (inactive), -0.764 and -0.716, respectively.

`CN1CCN(c2ccc(-c3cccc(CN4CCOCC4)c3)cc2NC(=O)c2c[nH]c(=O)cc2C(F)(F)F)CC1`: the Z-AUC is 0.777 (inactive) in assay [2], 0.269 in assay [2] (setting [12]) and 0.524 in assay [2] (measured here: PEO4 Z-AUC).

Turning to `COc1ccc(-c2c(C)nn3c(NCCN4CCOCC4)cc(C)nc23)cc1OC`, the Z-AUC was 0.717 (inactive) in assay [2], 0.787 in [2] (setting [12]) and 0.395 in [2] (measured here: PEO4 Z-AUC).

Take `CCCc1cc(C)[nH]c(=O)c1CNC(=O)c1cc(-c2ccnc(N3CCN(C)CC3)c2)cc2c1cnn2C(C)C`: the Z-AUC in [2] was -1.33 (inactive); in [2] (setting [12]), -1.11; in [2] (measured here: PEO4 Z-AUC), -1.01.

As to `CCCOc1ccc2nc(NC(=O)OC)sc2c1`, the figures for the activity, negative = inhibition in assay [3] (parasite line A) and in [3] (parasite line B) were -2.17% (inactive) and 4.31% (inactive), respectively. The Potency entry in the assay on 3D7, in the assay with 7G8, in the assay with AA1029, in the assay on AS120 and in the assay with ATS189 was “inactive” throughout.

Take `CCc1cc(C(N)=O)ccc1-n1nc(C(C)C)c2c(-n3cnc(-c4cnn(C)c4)c3)ccnc21`: the Z-AUC was -0.734 (inactive) in [2], -1.82 in assay [2] (setting [12]) and -1.2 in [2] (measured here: PEO4 Z-AUC).

Regarding `CC(=O)C1=C(O)C=C2Oc3c(C(C)=O)c(O)c(C)c(O)c3[C@]2(C)C1=O`, the values for the Potency in [4], in assay [5] and in [7] were 4.47 µM (active), 3.98 µM (active) and 7.94 µM (active), respectively. In addition, the outcome in [6], in assay [9], in [10] and in [11] was inactive. In addition, the max response in [8] was -5.05% (inactive).

For the molecule `N#Cc1ccnc(Nc2cc(C3CCN(C4COC4)CC3)cc(N3CCC(F)(F)C3)n2)c1`, the Z-AUC in assay [2] is -0.647 (inactive); in assay [2] (setting [12]), -0.398; in assay [2] (measured here: PEO4 Z-AUC) it was 0.109.

For the molecule `C=CC(=O)Nc1cccc(Nc2nc(Nc3ccc(OCCOC)cc3)ncc2F)c1`, the Z-AUC in assay [2] is -0.82 (inactive); in assay [2] (setting [12]), -1.21; in assay [2] (measured here: PEO4 Z-AUC) it was -1.08.

For `Cc1cc(-c2nc3cc(F)ccc3s2)ccc1NC(=O)[C@@H](N)CCCCN`, the Z-AUC in [2] is -0.88 (inactive); in assay [2] (setting [12]), -1.06; in [2] (measured here: PEO4 Z-AUC), -1.32.

Turning to `COC(=O)Nc1cc(Nc2cc(NC3CC3)c3ncc(C#N)n3n2)c(Cl)c(N2CCN(C)CC2)c1`, the Z-AUC in assay [2] is -1.26 (inactive); in [2] (setting [12]) it was -0.992; in assay [2] (measured here: PEO4 Z-AUC), -1.22.

In the case of `CN1CCN(c2ccc(OC(F)(F)F)c(Nc3ncc4c(n3)-c3c(c(C(N)=O)nn3CCO)CC4)c2)CC1`, the results for the Z-AUC in assay [2], in [2] (setting [12]) and in assay [2] (measured here: PEO4 Z-AUC) were -0.858 (inactive), -1.94 and -1.88, respectively.
